Screening data (PubChem BioAssay)
Only a selection was taken, and hits are over-represented in it overall.
ST2 inh: inhibitors of human ST2 (IL1RL1) binding to IL-33, primary screen, biochemical, AlphaLISA; AID 1259354, 2018; inhibition, % for hits at 17 µM; AlphaLISA ST2-Fc/biotin-IL-33 interaction, 1 h; 2.3% of 78,000 active; in the data active = inhibition above about 30%
Target sequence (Q01638 whole entry, looked up): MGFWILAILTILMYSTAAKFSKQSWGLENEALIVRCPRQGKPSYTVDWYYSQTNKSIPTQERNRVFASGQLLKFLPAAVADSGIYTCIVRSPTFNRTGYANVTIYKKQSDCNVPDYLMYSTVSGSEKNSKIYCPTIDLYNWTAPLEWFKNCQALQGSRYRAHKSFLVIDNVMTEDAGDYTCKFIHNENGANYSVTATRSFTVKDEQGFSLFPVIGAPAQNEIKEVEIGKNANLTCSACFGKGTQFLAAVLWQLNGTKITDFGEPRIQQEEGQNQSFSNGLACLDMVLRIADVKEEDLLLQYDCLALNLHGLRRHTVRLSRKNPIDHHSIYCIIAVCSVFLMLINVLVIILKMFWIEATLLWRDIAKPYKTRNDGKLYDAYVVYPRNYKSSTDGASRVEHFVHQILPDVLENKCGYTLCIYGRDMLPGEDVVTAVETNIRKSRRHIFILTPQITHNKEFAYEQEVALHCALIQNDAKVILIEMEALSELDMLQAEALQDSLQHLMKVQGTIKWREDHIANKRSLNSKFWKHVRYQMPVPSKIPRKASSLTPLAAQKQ
* hit, by the source's call; i = inactive; ! = not active in a repeat.

SMILES	ST2 inh
O=C(CN1CCCN(Cc2cccc(F)c2)S1(=O)=O)Nc1ccccc1F	i
CS(=O)(=O)N1CCN(c2ccc([N+](=O)[O-])c(NCCN3CCOCC3)c2)CC1	i
CN1CCN(C(=O)CCC2CCCN(Cc3cccc4cnccc34)C2)CC1 (stereo not drawn)	i
Cc1ccc(/C=C(\C#N)c2nc3ccc(C)cc3[nH]2)cc1	32.0%*
O=C(Cn1cnc2c(cnn2-c2ccc(Cl)cc2)c1=O)Nc1ccc(Br)cc1	i
CCN(CC)S(=O)(=O)c1cc(Br)c(C)cc1C	i
CCCc1cc(C(=O)NC(C)c2ccccc2)no1 (stereo not drawn)	i
COc1ccc(CNC(=O)CCC2CCCN(C(=O)/C=C/c3ccccn3)C2)c(OC)c1 (stereo not drawn)	i
COC(=O)C1C(=O)C2=C(CC1C)NC(C)=C(C(=O)OC1CCCCC1)C2c1cccs1 (stereo not drawn)	i
CCc1ccc(CNC(=O)CCc2nc(-c3ccc(C)cc3)no2)cc1	i
CCOc1ccc(/C=C2\SC(N3CC(C)OC(C)C3)=NC2=O)cc1OC (stereo not drawn)	i
CN1C[C@@H](NC(=O)Nc2ccc(C(F)(F)F)cc2)C[C@H]1c1nc(-c2ccccc2)no1	i
CC(C)CCNC(=O)CSC1=Nc2ccccc2C2=NC(Cc3ccccc3)C(=O)N12 (stereo not drawn)	i
Cc1ccc(Cn2nc(C)c(NC(=O)c3cc(-c4cccs4)on3)c2C)cc1	i
CS(=O)(=O)n1cnc2ccccc21	i
O=C(Cn1c2ccccc2c(=O)c2ccccc21)Nc1ccccc1F	i
O=C(c1cccc([N+](=O)[O-])c1)N1CCOCC1	i
COc1ccc(C)cc1NC(=O)c1cnc(Nc2ccccc2OC)c2ccccc12	i
COc1nc2ccccc2cc1-c1c(-c2ccccc2)ncn1C(CO)CO	i
COc1ccc(N2C(=O)c3cccnc3C2=O)c(OC)c1	i
Cc1nc2sc(C(c3ccc(Cl)cc3)N3CCCCC3)c(O)n2n1 (stereo not drawn)	i
CSCc1nnc(NC(=O)c2ccc(S(=O)(=O)N(C)C3CCCCC3)cc2)o1	i
Cc1ccc(N2C(=O)CC(Sc3ncn[nH]3)C2=O)cc1C (stereo not drawn)	36.0%*
O=C(NCc1ccc2c(c1)OCO2)c1ccccc1C(=O)NCc1ccc2c(c1)OCO2	i
O=C(NCc1cccs1)c1ccc(Cl)cc1[N+](=O)[O-]	i
SMILES	ST2 inh
O=C(Nc1cccc(Cl)c1)c1cccc(Br)c1	i
Cc1[nH]c2ccc(Cl)cc2c(=O)c1CN(C)Cc1ccccc1	i
Cc1cccc(NS(=O)(=O)c2cccnc2)c1C	i
CC(=O)n1c2ccccc2c2c1c1ccccc1n2C	i
COC(=O)C1=C(NC(=O)c2cccc3ccccc23)CCS1	44.0%*
CN1CCN(CCCNC(=O)c2ccc3c(c2)NC(=O)C(N2CCCC2)S3)CC1 (stereo not drawn)	i
O=[N+]([O-])c1ccc(CSc2nnc3c(n2)[nH]c2ccccc23)cc1	i
CCCOc1ccc(/C=c2\sc3nc(-c4cccs4)nn3c2=O)cc1	i
O=C(NC[C@H]1O[C@@H](CO)[C@@H](O)[C@H]1N1CCN(c2cccc(C(F)(F)F)c2)CC1)c1cccs1	i
COc1ccc(/C=C2/C=C(c3ccc(C)cc3)OC2=O)cc1OC	32.0%*
CC1=C(C(=O)Nc2nc3ccccc3s2)C(c2ccc(F)cc2)C2=C(CC(C)(C)CC2=O)N1 (stereo not drawn)	i
CCC(C)NC(=O)c1cc2cc3ccc(Cl)cc3nc2o1 (stereo not drawn)	31.0%*!
Cc1ccc(C=Nc2ccc(Br)cc2)cc1	i
CN1C(=O)C(N=Cc2ccccc2)N(c2ccccc2)C1=O (stereo not drawn)	i
CC(C)Oc1cccc(C(=O)Nc2ccc(-c3nc4ncccc4o3)cc2)c1	32.0%*
O=C(Nc1ccc(F)cc1)N1C[C@@H]2C[C@H](C1)c1ccc(NS(=O)(=O)c3cccs3)c(=O)n1C2	i
CCN(CC)c1ccc(CN2CCN(C)CC2)cc1	56.0%*
COc1ccccc1NC1=CC(=NS(=O)(=O)c2ccccc2)c2ccccc2C1=O	95.0%*
O=C(Nc1ccc(F)cc1Cl)c1cnc(N2CCN(c3ccccn3)CC2)c2ccccc12	i
COc1ccccc1CNC(=O)c1ccc(I)cc1	i
CCOc1ccc2nc(SCC(=O)Nc3ccccc3Br)[nH]c2c1	i
O=[N+]([O-])c1ccc(N=Cc2cc(Br)cc(I)c2O)cc1	i
CC(C)Cc1nc([C@H]2CCC(=O)N2)n(-c2ccc3c(c2)OCCO3)n1	i
CC(C)c1ccccc1NS(=O)(=O)c1ccc(F)cc1	i
N#Cc1ccc(NC(=O)c2noc3c2CCC3)cc1	i
SMILES	ST2 inh
CNC(=O)C1CCC(Cn2c(=O)c3sccc3n(CC(=O)N3CCCCCC3)c2=O)CC1 (stereo not drawn)	i
COc1ccc(C2SCCN2S(=O)(=O)c2ccc(C)cc2)cc1[N+](=O)[O-] (stereo not drawn)	i
CC(C)(C)C(=O)Cn1c(=O)n(-c2ccccc2)c(=O)c2sccc21	i
Cc1[nH]nc(CCC(=O)N2CC[C@@H](N3CCOCC3)[C@H](O)C2)c1C	i
O=C(O)c1cc2c3c(c1)C1C=CCC1C(c1cccc([N+](=O)[O-])c1)N3CC1CC=CC21 (stereo not drawn)	40.0%*
CCCSc1nc2nc3c(cc2c(=O)n1-c1ccc(OC)cc1)COC(C)(C)C3	44.0%*
COc1ccc(NC(=O)CCC2CCCN(Cc3cc(C)c(C)o3)C2)c(C)c1 (stereo not drawn)	i
CC(C)Cc1cc(C(=O)N2CCOC(CCCc3ccccc3)C2)n[nH]1 (stereo not drawn)	i
COc1ccc(/C=C2\N=C(c3cccc(I)c3)OC2=O)cc1	31.0%*
Oc1ccc(-c2[nH]ncc2Oc2ccccc2)c(O)c1O	51.0%*
O=C(Nc1c2c(nn1-c1ccc(Cl)cc1)CSC2)c1cccs1	i
O=C1CSC(c2ccccc2)N1c1ccc(Br)cc1 (stereo not drawn)	i
COc1ccccc1N1CCN(Cc2cc(OC)c(O)c(OC)c2)CC1	i
COc1cc(-c2nc(N3CCCCC3C)c3ccccc3n2)cc(OC)c1OC (stereo not drawn)	i
COc1ccc(/C=C2\SC(N3CCOCC3)=NC2=O)c(OC)c1	i
O=C(C1COCCN1)N1CCOc2c(O)cc(-c3cccc(Cl)c3)cc2C1 (stereo not drawn)	i
CC(C)c1nnc2sc(CC3CCS(=O)(=O)CC3)nn12	i
N#C/C(=C\c1ccc(Br)cc1)c1nc(C2CC2)cs1	49.0%*
CC(C)c1ccc(/C=C2\Sc3ccccc3C2=O)cc1[N+](=O)[O-]	i
N#CC1CC(c2ccccc2)=NN1c1ccccc1 (stereo not drawn)	96.0%*
Cc1cc(Cl)ccc1OCC(=O)Nc1ccccc1I	i
CCC1Oc2ccccc2N(CC(=O)NCCN2CCCC2)C1=O (stereo not drawn)	i
Cc1cc(C)n(-c2ccc(C(F)(F)F)cc2[N+](=O)[O-])n1	i
COc1cccc(Cn2c(CNS(=O)(=O)c3ccc(CC(C)C)cc3)nc3cccnc32)c1	i
CCN(C(=O)c1sc(C)nc1-c1ccccc1)[C@H]1COC[C@@H]1O	i
COc1ccc(/C=C2\C(=O)Nc3ccc(Br)cc32)cc1O	i
Cc1nc(N2C[C@@H]3C[C@H](C2)[C@@H]2CCCC(=O)N2C3)cc(-n2cccn2)n1	i
